Results taken from PubChem BioAssay AID493166 (National Center for Advancing Translational Sciences (NCATS), 2011).
Active and inactive are the calls of the source. Entries that show only a call come without a potency. Calls follow the shape of the dose curve; as a rule, active = well fitted curve in the direction sought with a large enough effect; inactive = no such curve, though single readings can be large or run the other way.

Experiment: Retest of LOPAC molecules that induce DNA re-replication in MCF 10A normal breast cells.
Conditions: MCF 10A DNA re-replication, Hoechst nuclear intensity, 48 h; series mostly up to 45.1 µM
Text: NIH Molecular Libraries Probe Production Network [MLPCN] NIH Chemical Genomics Center [NCGC] MLPCN Grant: Fast Track K99 CA136555 Assay Provider: Melvin DePamphilis, NICHD, NIH Assay Overview Eukaryotic cells normally restrict genome duplication to once per cell division. When this process is aberrant, DNA re-replication occurs when cells reinitiate DNA replication before the first round of replication is complete. DNA re-replication induces the DNA damage response, arrests cell proliferation, and triggers apoptosis. The cell cycle components cyclin A, Cdt-1, Cdc6 and geminin are critical regulators of this process and their misregulation results in DNA re-replication in normal and cancer cells. To identify compounds that induce re-replication in normal cells, an image-based assay was used to measure DNA content of nuclei, as detected by the fluorescent DNA binding dye, Hoechst. Cell nuclei were imaged by a fluorescence scanning plate imager and compounds that induce DNA re-replication were identified by the increase of nuclei with elevated fluorescence intensity.
Assay Protocol Summary For screening, 250 cells in 5 uL/well were dispensed into black clear 1536-well plates (Aurora) using a solenoid-based dispenser. Following transfer of 23 nL compound or DMSO vehicle by a pin tool, the plates were incubated 48 hr at 37 C and 5% CO2. After addition of 1 uL/well Hoescht stain, the plates were incubated 40 min at 37 C, 5% CO2 and total intensity of fluorescent objects (nuclei) were enumerated by an Acumen Explorer Ex3 (TTP LabTech) fluorescence scanning plate imager (405 nm excitation, 500-530 nm emission). Keywords: NIH Roadmap, MLPCN, MLI, MLSMR, qHTS, NCGC, DNA replication, cancer

Compound	Potency
C=C(C)[C@H]1Cc2c(ccc3c2O[C@@H]2COc4cc(OC)c(OC)cc4[C@@H]2C3=O)O1	0.755 µM (active)
COc1cc2c(c(OC)c1OC)-c1ccc(OC)c(=O)cc1[C@@H](NC(C)=O)CC2	inactive
CC(C)NP(=O)(NC(C)C)OP(=O)(NC(C)C)NC(C)C	inactive
